# High-throughput results (PubChem BioAssay)
# proKLK7 act – proKLK7 zymogen activators, primary screen, biochemical, fluorescence intensity. Kallikrein-7 (Homo sapiens), P49862. purified proKLK7, EDANS-DABCYL substrate fluorescence; 100% is mature enzyme control, 0% vehicle. activation, % at 7 µM. 0.9% of 370,000 active;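 active = activation above the mean of all tested compounds plus 3 SD, computed per campaign excluding outliers beyond control limits, cut at about 13% in these data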
# Ecoli rRNA inh – reduced GFP signal of wild-type E. coli, primary screen, bacterial rRNA inhibitor project, GFP/RFP fluorescence, OD600, single point; E. coli WT GFP vs humanized-ribosome RFP mutants, 24 h; active compounds read low; DMSO median 0, no signal -100; GFP signal change (wild-type ribosome), % (test concentration not listed); 1.6% of 350,000 active; AID 720706, 2013;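 active = significant combined selectivity score with lowered wild-type GFP, culture density cut under 30%, mutant RFP and density less affected; inactive = any of these conditions unmet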
# ADAM17 inh – ADAM17 inhibitors, primary screen, biochemical, QFRET; Disintegrin and metalloproteinase domain-containing protein 17 (Homo sapiens), P78536; recombinant ADAM17, EDANS/DABCYL FRET peptide cleavage; inhibition, % at 6.95 µM; 0.83% of 370,000 active;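 active = inhibition above the mean of compounds lying between control limits plus 3 SD, set per campaign, cut at about 8.5% in these data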;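 also: 0% = DMSO-only wells as the low control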
# ADAM10 inh – human ADAM10 inhibitors, primary screen, biochemical, QFRET, HTS | Disintegrin and metalloproteinase domain-containing protein 10 (Homo sapiens), O14672 | 0.62% of 370,000 active | recombinant ADAM10, EDANS/DABCYL FRET peptide cleavage, 3 h | inhibition, % at 7 µM;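 active = inhibition above a per-campaign cutoff equal to the mean of compounds falling between control-based bounds plus 3 SD, cut at about 20% in these data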;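 also: 0% = DMSO wells while the 100% control is not disclosed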
# Target sequence (O14672 214-748 limits assumed): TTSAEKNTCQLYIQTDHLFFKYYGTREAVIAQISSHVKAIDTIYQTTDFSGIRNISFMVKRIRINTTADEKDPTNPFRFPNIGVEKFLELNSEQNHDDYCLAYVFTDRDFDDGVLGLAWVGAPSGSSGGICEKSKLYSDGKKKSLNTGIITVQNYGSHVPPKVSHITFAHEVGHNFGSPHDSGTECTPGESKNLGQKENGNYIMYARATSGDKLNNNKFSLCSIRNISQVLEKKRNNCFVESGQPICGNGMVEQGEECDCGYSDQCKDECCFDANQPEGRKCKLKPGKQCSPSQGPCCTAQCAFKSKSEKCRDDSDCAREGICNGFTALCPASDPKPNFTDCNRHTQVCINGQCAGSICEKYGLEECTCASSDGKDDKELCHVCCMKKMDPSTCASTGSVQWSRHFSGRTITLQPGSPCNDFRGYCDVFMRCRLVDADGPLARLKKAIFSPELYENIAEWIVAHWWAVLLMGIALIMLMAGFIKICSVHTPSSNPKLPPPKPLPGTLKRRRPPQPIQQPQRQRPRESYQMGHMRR
# FGF22 binding – binders of human FGF22 protein, primary screen, FGF22 synaptogenesis inhibitor project, biophysical, thermal shift, single point | recombinant FGF22 thermal shift, SYPRO orange fluorescence; percent of sucrose octasulfate shift, DMSO zero | activity (Tm shift, normalised), % at 9.99 µM | 1.5% of 340,000 active;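 active = mean Tm shift, scaled 0 neutral to 100 positive control, at about 1.3% or above, every replicate too, limit read from the data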
# * = called active by the depositor; x = not tested or not shown; ! = repeats disagree. A selection: hits, their analogues and other compounds. The true share with any hit is near 3.8%.
SMILES,proKLK7 act,Ecoli rRNA inh,ADAM17 inh,ADAM10 inh,FGF22 binding
COc1cccc(C2(O)CC(C(F)(F)F)=NN2C(=O)c2ccccn2)c1 (stereo unspecified),0.1,-15.1,-2.3,-5.6,43.3*
COc1cccc(OCCSc2nc3ccccc3c(=O)[nH]2)c1,-0.7,2.7,-1.9,5.4,43.4*
CC(C)(C)N(Cc1ccccc1)C(=O)CN1C(=O)c2ccccc2S1(=O)=O,0.0,-23.7*,-4.5,-15.9,0.1
NS(=O)(=O)c1ccc(CCNC(=O)CN2CCN(c3ccccc3O)CC2)cc1,0.5,8.8,-2.5,0.7,44.3*
O=C(NCCCCNC(=O)c1ccccn1)c1ccccn1,0.0,10.8,0.2,2.0,43.2*
COc1ccc(-n2c(=S)[nH]c3cc(C(=O)NCc4ccccc4OC)ccc3c2=O)c(OC)c1,0.3,-5.4,5.7,14.4,-0.4
O=C(C[C@H]1CC[C@H]2[C@@H](COC[C@H](O)CN2C(=O)Nc2ccc(C(F)(F)F)cc2)O1)NC1Cc2ccccc2C1,x,-58.9,x,x,0.0
C[C@H]1CCCCO[C@@H](CN(C)Cc2ccc3c(c2)OCO3)[C@@H](C)CN([C@@H](C)CO)C(=O)c2cc(NC(=O)CCC(F)(F)F)ccc2O1,x,-0.9,x,x,-0.2
Cn1cccc1Cc1nnc(SCC(=O)N2CCCCCC2)n1CCc1ccccc1,0.3,-0.1,-2.3,-9.5,0.0
CC(=O)Nc1cccc(NC(=O)CSc2ccc(-c3cccnc3)nn2)c1,-0.1,-26.2*,-2.9,-4.0,0.2
CCOCCCN1CN(Cc2ccco2)CNC1=S,0.2,10.2,-1.4,-4.3,43.0*
O=C(CCN1CCCCC1)NCC[C@@H]1CC[C@H](NC(=O)C2CCCCC2)[C@H](CO)O1,x,0.9,x,x,x
CCC1Nc2ncnc(N3CCc4ccccc4C3)c2N(Cc2ccc(Cl)cc2)C1=O (stereo unspecified),1.1,-17.4*,-1.2,-5.0,-0.1
CCCC(=O)Nc1ccc(C(=O)NNC(=S)NC(=O)c2ccc(Br)o2)cc1,-0.5,-26.6*,-1.2,-2.9,1.0
O=C(NC1CCS(=O)(=O)C1)c1cccc(S(=O)(=O)N2CCCC2)c1 (stereo unspecified),-0.1,6.8,-0.2,1.1,43.2*
CCCCCc1cc(=O)oc2c(C(CCN3CCCC(C)C3)c3ccc(OC)cc3)c(OC)cc(OC)c12 (stereo unspecified),-1.4,-36.9*,-21.7,-75.8,-0.1
O=C(CCN1CCCCC1)N[C@@H]1CC[C@@H](CCNC(=O)c2cc(Cl)cc(Cl)c2)O[C@H]1CO,x,-2.5,x,x,-0.3
C[C@H](CO)N1C[C@H](C)[C@@H](CN(C)C(=O)C2CCOCC2)Oc2ncc(C#CC(C)(C)O)cc2C1=O,x,5.3,x,x,0.1
C[C@H]1CN([C@@H](C)CO)C(=O)c2cc(NC(=O)Nc3ccc(F)cc3)ccc2O[C@@H]1CN(C)Cc1ccncc1,x,-2.2,x,x,-0.3
O=C(O)COc1ccc(Cl)cc1C1CCCCC1,-0.4,-2.5,-3.6,-1.4,43.4*
COCCN(C(=O)c1ccccc1F)c1nc(-c2ccc(OC)cc2)cs1,1.0,-9.6,-0.5,3.5,0.0
C[C@@H]1CN([C@@H](C)CO)C(=O)c2cccc(NC(=O)c3ccncc3)c2O[C@@H]1CN(C)Cc1ccc(-c2ccccc2)cc1,0.0,-19.1*!,-0.3,-0.8,-0.1
COc1ccc(Nc2nc3cc(-c4ccsc4)sc3c(=O)n2C)cc1OC,0.8,-20.8*,2.3,-2.5,-0.1
Cc1ccc(S(=O)(=O)N(C)c2ccc(OCc3cccc(C)c3)cc2)cc1,-0.4,8.2,3.4,1.6,0.0
NC(=O)c1cc(C(=O)c2ccccc2Cl)c[nH]1,-0.1,-5.2,2.7,11.2,42.9*
SMILES,proKLK7 act,Ecoli rRNA inh,ADAM17 inh,ADAM10 inh,FGF22 binding
Oc1ccc(NC(=S)N=Nc2c(O)[nH]c3ccc(Br)cc23)cc1,-0.2,-23.3*,3.6,8.2,-0.2
COc1ccc(CN(C)C[C@H]2OCCCC[C@H](C)Oc3ccc(NC(=O)NC4CCCCC4)cc3C(=O)N([C@H](C)CO)C[C@@H]2C)cc1,x,2.2,x,x,0.0
O=C(NC(=S)Nc1ccccc1N1CCCC1)c1cccs1,0.0,3.5,-1.1,-4.4,-0.2
CO[C@@H]1CN(C)C(=O)c2ccc(NC(C)=O)cc2OC[C@@H](C)NC[C@@H]1C,x,-0.5,x,x,x
CC(=O)Nc1ccc2c(c1)C(=O)N(C)C[C@@H](C)[C@H](CN(C)C)O2,x,2.9,x,x,x
O=C(/C=C/c1ccco1)NC(=S)NNC(=O)c1ccco1,1.4,-26.2*,-3.7,-5.1,0.7
COc1cc(C(=S)N2CCOCC2)ccc1OC(=O)/C=C/c1ccco1,0.3,-6.3,4.4,2.5,43.1*
Cc1ccc(S(=O)(=O)N(C)C[C@@H]2Oc3c(NS(C)(=O)=O)cccc3C(=O)N([C@H](C)CO)C[C@H]2C)cc1,x,-0.8,x,x,-0.1
CO[C@H]1CN(C)C(=O)c2ccc(NC(=O)C3CC3)cc2OC[C@H](C)N(CC2CC2)C[C@@H]1C,x,1.6,x,x,-0.1
Cc1cccc(NC(=O)c2nc[nH]c2C(=O)NCCCCCNC(=O)OC(C)(C)C)c1,0.3,-2.7,-0.3,-2.0,-0.3
O=C(COC(=O)c1cccnc1Cl)NCc1cccs1,0.3,10.9,0.3,13.2,43.3*
CN(C(=O)CS(=O)(=O)Cc1ccccc1Cl)c1ccccc1,-0.2,4.3,-1.1,-0.1,43.3*
CC(=O)c1ccc(NC(=O)Nc2ccc(Br)cc2C)cc1,0.1,-18.6*,-3.7,-7.2,-0.2
CCCCNC(=O)CSc1nc2ccsc2c(=O)n1C1CCN(C(=O)OCC)CC1,-0.7,6.5,0.1,20.4*,0.1
O=C(NC1Cc2ccccc2C1)[C@H]1[C@H](CO)[C@H]2Cn3c(cccc3=O)[C@H]2N1C(=O)C1CCC1,x,1.5,x,x,0.1
COc1ccc2c3c(n(C)c2c1)[C@H](CO)N(C(=O)CN(C)C)CC31CCN(Cc2cccnc2)CC1,x,0.9,x,x,-0.1
O=Cc1ccc2c(c1)CCN2Cc1ccccc1,0.1,-18.8*,-9.4,-12.6,0.2
CCCCC1(C)OC(=O)C(=Cc2ccc(-c3ccc(Cl)c(C(=O)O)c3)o2)C(=O)O1 (stereo unspecified),0.1,6.0,-18.1,-40.0,3.8*
Cc1ccc(C)n1NC(=O)c1cccs1,-0.2,x,-2.5,-0.4,x
Cc1ccc(SCC(=O)Nc2ccccc2N2CCOCC2)cc1,-0.4,-27.7*,3.8,1.0,-0.3
